Data taken from PubChem BioAssay.
Calls of active or inactive are those of the source.

How the values were obtained:
[1] = small molecules captured by biotinylated probe aFSTL3 – biochemical, small-molecule microarray, fluorescence 635/667, stem cell growth factor project, primary screen (AID 1064); conditions: higher = more signal;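 note: measures binding of the biotinylated anti-FSTL3 antibody to printed compounds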
[2] = binders from COS7 lysate, DM2A8 probe, primary screen, torsin A project, cell lysate, small-molecule microarray, fluorescence 635/667 (AID 1065); conditions: higher = more signal, COS7 lysate expressing mutant human TOR1A
[3] = small molecules captured by biotinylated probe aFGF2 – biochemical, small-molecule microarray, fluorescence 635/667, stem cell growth factor project, primary screen (AID 1067); conditions: higher = more signal;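 note: measures binding of biotinylated aFGF2 protein to printed compounds on slides; z-score merges feature fluorescence and signal-to-noise across triplicate slides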
[4] = small molecules captured by biotinylated probe aFGF10 – biochemical, small-molecule microarray, fluorescence 635/667, stem cell growth factor project, primary screen (AID 1071); conditions: higher = more signal;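 note: score merges 667 nm spot intensity and signal to noise from triplicate slides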
[5] = target: Neurogenic locus notch homolog protein 2 (Homo sapiens) (UniProt Q04721); assay: small molecules binding Notch2 protein – biochemical, small-molecule microarray, 635 nm fluorescence, stem cell growth factors, primary screen (AID 1073); conditions: higher = more signal
[6] = target: Pro-neuregulin-1, membrane-bound isoform (Homo sapiens) (UniProt Q02297); assay: small molecules binding neuregulin-1 protein – biochemical, small-molecule microarray, fluorescence 635/667, psychiatric disease protein project, primary screen (AID 1075); conditions: NRG1 binding, 635 nm fluorescence, higher = more signal;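 note: score combines 667 nm spot fluorescence with signal to noise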
Pro-neuregulin-1, membrane-bound isoform (Homo sapiens), sequence (Q02297 whole entry, looked up, the tested form may be a part, canonical isoform): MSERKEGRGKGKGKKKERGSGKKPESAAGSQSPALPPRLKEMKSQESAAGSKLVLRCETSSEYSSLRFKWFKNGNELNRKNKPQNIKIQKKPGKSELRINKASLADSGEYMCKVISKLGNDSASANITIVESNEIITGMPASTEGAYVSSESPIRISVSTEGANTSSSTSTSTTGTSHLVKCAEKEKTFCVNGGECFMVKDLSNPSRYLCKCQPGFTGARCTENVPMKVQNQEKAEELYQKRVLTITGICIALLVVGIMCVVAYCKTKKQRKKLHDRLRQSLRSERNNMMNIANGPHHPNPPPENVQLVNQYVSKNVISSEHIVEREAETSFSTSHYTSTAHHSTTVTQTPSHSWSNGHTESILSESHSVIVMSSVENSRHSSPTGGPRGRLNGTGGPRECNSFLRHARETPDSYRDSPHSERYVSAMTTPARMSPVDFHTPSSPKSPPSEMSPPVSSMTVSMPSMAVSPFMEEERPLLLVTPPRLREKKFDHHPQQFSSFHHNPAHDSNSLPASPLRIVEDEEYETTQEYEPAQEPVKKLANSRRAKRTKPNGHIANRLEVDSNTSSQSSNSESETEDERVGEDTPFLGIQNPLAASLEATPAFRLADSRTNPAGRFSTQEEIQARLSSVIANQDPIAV

[7] = system: Neuregulin-1 EGF-like domain; assay: small molecules binding NRG1 EGF domain – biochemical, small-molecule microarray, 635 nm fluorescence, primary screen (AID 1081); conditions: higher = more signal;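 note: binding of the protein to compounds printed on small-molecule microarray slides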
[8] = FRG1 expression reporter modulators in myotubes – cell-based, C2C12 myotubes, firefly/Renilla luciferase, luminescence, FRG1 inhibition for FSHD, primary screen (AID 1084); conditions: FRG1 promoter luciferase, higher = more signal, called active from +8 up or from −8 down
[9] = small molecules captured by biotinylated probe aFST – biochemical, small-molecule microarray, fluorescence 635/667, stem cell growth factor project, primary screen (AID 1086); conditions: higher = more signal;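 note: score merges 667 nm fluorescence with signal-to-noise of each printed compound spot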
[10] = binders of probe aHhip on microarray, primary screen, stem cell growth factor project, biochemical, small-molecule microarray, fluorescence 635/667 (AID 1087); conditions: higher = more signal;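 note: score merges spot fluorescence at 667nm with spot signal to noise ratio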
[11] = system: PRMT1 (protein arginine N-methyltransferase 1); assay: small molecules binding arginine methyltransferase PRMT1 – biochemical, small-molecule microarray, 635 nm fluorescence, primary screen (AID 1088); conditions: higher = more signal;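 note: binding of Prmt1 protein to compounds spotted on small-molecule microarray slides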
[12] = growth effects on S. cerevisiae YJM789 – YJM789 clinical isolate, OD600, 24 h, basal, primary screen (AID 1089); conditions: higher = more signal, called active from +8 up or from −8 down;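 note: growth of clinical yeast isolate S. cerevisiae YJM 789 seeded 1000 cells per well; test concentration not given here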
[13] = S. pombe growth modifiers, basal conditions – strain 972, OD600, 24 h, no modulator, primary screen (AID 1090);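 note: basal condition with compound alone and no growth modifier present; test concentration not given here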; conditions: S. pombe 972 growth, higher = more signal, called active from +8 up or from −8 down
[14] = budding yeast growth modifiers under rapamycin – strain BY4716, OD600, 96 h, primary screen (AID 1091); note: test concentration not given here; conditions: S. cerevisiae BY4716 + rapamycin, higher = more signal, called active from +8 up or from −8 down
[15] = target: Torsin-1A-interacting protein 2 (Homo sapiens) (UniProt Q8NFQ8); assay: small molecules binding lysate-expressed LULL1 – cell lysate, human LULL1 lysate, 635/667 nm fluorescence, primary screen (AID 1092); conditions: small-molecule microarray, hLULL1 lysate binding, 635 nm fluorescence; higher = more signal;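 note: probe is lysate of COS7 cells overexpressing human LULL1; score merges per-feature 667 nm fluorescence with signal-to-noise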
Torsin-1A-interacting protein 2 (Homo sapiens), sequence (Q8NFQ8 whole entry, looked up): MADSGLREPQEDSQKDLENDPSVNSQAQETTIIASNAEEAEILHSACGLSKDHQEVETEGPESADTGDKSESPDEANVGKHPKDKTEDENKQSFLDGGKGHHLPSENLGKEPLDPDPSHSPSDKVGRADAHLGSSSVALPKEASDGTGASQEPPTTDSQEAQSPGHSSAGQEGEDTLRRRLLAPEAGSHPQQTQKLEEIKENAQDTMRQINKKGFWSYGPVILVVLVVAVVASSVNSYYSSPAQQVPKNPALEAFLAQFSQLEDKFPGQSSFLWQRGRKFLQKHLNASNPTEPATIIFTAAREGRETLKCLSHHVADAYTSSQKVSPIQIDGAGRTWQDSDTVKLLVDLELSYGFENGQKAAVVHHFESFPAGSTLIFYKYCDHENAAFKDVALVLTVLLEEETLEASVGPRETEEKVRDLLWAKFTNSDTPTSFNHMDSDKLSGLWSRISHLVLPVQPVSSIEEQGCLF

[16] = optical density change of DRC41 E. coli – strain DRC41, OD650, 24 h, E. coli filamentation project, primary screen (AID 1093);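 note: MC1000 strain lacking acrAB efflux and sulA so SOS filamentation is blocked; test concentration not given here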; conditions: E. coli DRC41 growth, higher = more signal, called active from +8 up or from −8 down
[17] = probe aLefty2 binding to arrayed compounds – biochemical, biotinylated probe, 635/667 nm fluorescence, primary screen (AID 1094); conditions: small-molecule microarray, higher = more signal;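 note: score merges spot fluorescence near 667 nm with spot signal-to-noise ratio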
[18] = system: Noggin (protein binding on small-molecule microarray); assay: small molecules binding Noggin protein – biochemical, 635/667 nm fluorescence, primary screen (AID 1095); conditions: 635 nm fluorescence, higher = more signal;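 note: score merges 667 nm feature fluorescence with signal to noise over triplicate slides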
[19] = target: Neurogenic locus notch homolog protein 3 (Homo sapiens) (UniProt Q9UM47); assay: small molecules binding NOTCH3 protein – biochemical, 635/667 nm fluorescence, primary screen (AID 1096); conditions: small-molecule microarray, 635 nm fluorescence, higher = more signal
Neurogenic locus notch homolog protein 3 (Homo sapiens), sequence (Q9UM47 whole entry, looked up): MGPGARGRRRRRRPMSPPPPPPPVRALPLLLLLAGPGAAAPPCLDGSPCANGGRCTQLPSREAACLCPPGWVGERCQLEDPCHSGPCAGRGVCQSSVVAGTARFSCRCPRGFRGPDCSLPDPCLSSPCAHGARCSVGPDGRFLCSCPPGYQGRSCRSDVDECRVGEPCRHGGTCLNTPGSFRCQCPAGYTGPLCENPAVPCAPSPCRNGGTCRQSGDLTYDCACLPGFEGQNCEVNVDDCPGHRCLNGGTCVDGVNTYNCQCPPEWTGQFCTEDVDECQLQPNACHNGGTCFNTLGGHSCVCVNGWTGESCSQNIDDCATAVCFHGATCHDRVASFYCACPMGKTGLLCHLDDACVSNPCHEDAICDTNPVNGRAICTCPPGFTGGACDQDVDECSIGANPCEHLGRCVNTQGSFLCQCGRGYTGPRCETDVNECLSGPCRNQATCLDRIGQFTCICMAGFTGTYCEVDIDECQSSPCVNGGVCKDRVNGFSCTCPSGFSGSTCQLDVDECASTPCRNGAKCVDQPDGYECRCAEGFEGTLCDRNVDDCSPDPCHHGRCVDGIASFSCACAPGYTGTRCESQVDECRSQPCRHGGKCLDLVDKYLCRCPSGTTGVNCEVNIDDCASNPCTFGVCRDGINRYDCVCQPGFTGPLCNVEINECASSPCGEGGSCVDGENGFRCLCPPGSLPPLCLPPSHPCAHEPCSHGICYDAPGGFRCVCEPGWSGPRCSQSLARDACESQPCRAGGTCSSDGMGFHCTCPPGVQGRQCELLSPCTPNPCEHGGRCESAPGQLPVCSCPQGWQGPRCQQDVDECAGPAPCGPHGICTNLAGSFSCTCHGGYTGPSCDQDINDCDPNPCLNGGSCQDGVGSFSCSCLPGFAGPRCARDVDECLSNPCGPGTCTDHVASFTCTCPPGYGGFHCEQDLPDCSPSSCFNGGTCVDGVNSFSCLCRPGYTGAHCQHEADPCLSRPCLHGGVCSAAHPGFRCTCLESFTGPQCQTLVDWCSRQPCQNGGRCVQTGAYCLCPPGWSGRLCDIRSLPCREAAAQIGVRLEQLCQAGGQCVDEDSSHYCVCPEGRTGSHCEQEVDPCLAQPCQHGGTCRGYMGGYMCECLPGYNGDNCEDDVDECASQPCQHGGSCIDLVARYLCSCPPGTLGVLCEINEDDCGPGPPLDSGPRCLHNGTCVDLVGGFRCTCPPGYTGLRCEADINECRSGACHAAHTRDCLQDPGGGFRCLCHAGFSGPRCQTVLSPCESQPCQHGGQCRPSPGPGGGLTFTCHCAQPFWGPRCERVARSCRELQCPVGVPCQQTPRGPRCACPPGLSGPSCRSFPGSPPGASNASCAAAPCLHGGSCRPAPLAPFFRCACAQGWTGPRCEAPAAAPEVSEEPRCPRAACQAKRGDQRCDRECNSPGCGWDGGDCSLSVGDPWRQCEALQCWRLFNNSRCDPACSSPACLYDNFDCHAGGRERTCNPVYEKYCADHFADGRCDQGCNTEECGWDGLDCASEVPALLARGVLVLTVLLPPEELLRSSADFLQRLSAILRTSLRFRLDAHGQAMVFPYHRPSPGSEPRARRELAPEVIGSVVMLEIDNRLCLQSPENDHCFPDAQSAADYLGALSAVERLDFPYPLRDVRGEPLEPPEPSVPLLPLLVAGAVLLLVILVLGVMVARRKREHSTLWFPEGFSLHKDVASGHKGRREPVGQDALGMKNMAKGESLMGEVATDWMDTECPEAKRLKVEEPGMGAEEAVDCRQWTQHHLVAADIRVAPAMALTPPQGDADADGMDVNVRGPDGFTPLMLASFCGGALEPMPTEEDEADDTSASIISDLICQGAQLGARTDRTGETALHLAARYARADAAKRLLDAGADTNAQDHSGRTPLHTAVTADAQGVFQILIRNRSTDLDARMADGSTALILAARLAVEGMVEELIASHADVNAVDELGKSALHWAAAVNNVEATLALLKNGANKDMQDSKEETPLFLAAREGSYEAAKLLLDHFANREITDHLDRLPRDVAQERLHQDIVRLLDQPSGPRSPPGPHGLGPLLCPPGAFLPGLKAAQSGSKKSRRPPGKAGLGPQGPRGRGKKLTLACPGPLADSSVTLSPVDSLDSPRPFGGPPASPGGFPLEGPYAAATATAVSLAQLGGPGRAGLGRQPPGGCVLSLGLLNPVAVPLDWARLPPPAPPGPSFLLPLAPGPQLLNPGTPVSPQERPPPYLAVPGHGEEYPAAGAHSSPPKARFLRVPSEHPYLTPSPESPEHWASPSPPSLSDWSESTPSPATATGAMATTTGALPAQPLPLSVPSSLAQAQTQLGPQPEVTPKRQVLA

[20] = probe aEGFR binding to arrayed compounds – biochemical, biotinylated probe, 635/667 nm fluorescence, primary screen (AID 1097); conditions: small-molecule microarray, higher = more signal;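 note: probe is a biotinylated anti-EGFR antibody binding compounds printed on slides; score combines fluorescence near 667 nm and signal to noise of each spot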

Compound	composite z-score [1]	composite z-score [2]	composite z-score [3]	composite z-score [4]	composite z-score [5]	composite z-score [6]	composite z-score [7]	z-score [8]	composite z-score [9]	composite z-score [10]	composite z-score [11]	z-score [12]	z-score [13]	z-score [14]	composite z-score [15]	z-score [16]	composite z-score [17]	composite z-score [18]	composite z-score [19]	composite z-score [20]
C=CCOC(=O)[C@@H]1[C@H]2C(=O)O[C@H](c3ccccc3)[C@H](c3ccccc3)N2[C@H](c2ccc(OCCOC(=O)[C@H]3C[C@H]4C(=O)N[C@@H](Cc5ccccc5)C(=O)N4[C@H]3c3cccc(OCCO)c3)cc2)[C@@]12C(=O)Nc1ccc(I)cc12	0.014	0.548	-0.0512	0.957	1.09	0.0935	1.31	2.41 (inactive)	0.56	-0.186	1.53	2.59 (inactive)	-2.26 (inactive)	0.874 (inactive)	1.93	-1.07 (inactive)	-0.193	1.59	1.03	0.276
CCCCCCC#C[Si](O[C@H](c1ccccc1)c1cn(Cc2cccc(Cl)c2)nn1)(C(C)C)C(C)C	-0.194	0.485	-0.161	0.238	0.631	0.485	0.382	-0.891 (inactive)	-0.0431	-0.0994	1	-0.381 (inactive)	0.403 (inactive)	-0.162 (inactive)	0.416	1.12 (inactive)	-0.0719	0.255	0.487	-0.0828
C=CC[C@]1(C(=O)N(C)C)N=C(c2ccc(OCCCO)cc2)O[C@H]1c1ccccc1	0.334	0.184	0.229	1.14	0.353	1.85	1.34	2.28 (inactive)	0.463	0.064	1.43	-1.76 (inactive)	-3.16 (inactive)	-0.979 (inactive)	3.59	0.896 (inactive)	0.0158	0.364	1.14	-0.0512
COC(=O)[C@@]1(Cc2ccc(OC)cc2)[C@H]2c3cc(C(=O)N(C)C)n(Cc4cc(C)n(C)n4)c3C[C@H]2CN1C(=O)c1ccccc1	0.223	0.221	0.468	1.26	1.33	1.92	1.31	2 (inactive)	0.732	0.309	0.847	0.296 (inactive)	0.134 (inactive)	0.562 (inactive)	3.99	-1.13 (inactive)	0.14	0.119	0.598	0.0423
COCCCNC(=O)[C@@H]1c2ccccc2C(=O)N(Cc2cc(F)cc(C(F)(F)F)c2)[C@H]1c1ccc(CO)cc1	0.211	-0.303	-0.233	-0.535	-0.984	-0.676	0.716	0.154 (inactive)	-0.395	-0.134	-0.444	-0.359 (inactive)	-0.555 (inactive)	-0.703 (inactive)	0.0519	0.526 (inactive)	-0.016	-0.902	-1.26	-0.207
NCCCCCCNC(=O)[C@H]1C[C@H]2C(=O)N3CCC[C@H]3C(=O)N2[C@H]1c1ccc(O)cc1	0.185	0.533	-0.029	0.176	-0.45	1.23	1.22	-0.415 (inactive)	0.0744	-0.184	1.29	-0.777 (inactive)	-1.25 (inactive)	-0.28 (inactive)	0.991	0.181 (inactive)	-0.179	1.41	0.419	0.0053
O=C1CSC(c2cccc([N+](=O)[O-])c2)N1c1ccccc1 (stereo not given)	0.315	-0.0123	-0.0161	0.508	0.839	0.146	0.979	-0.239 (inactive)	-0.0692	-0.0994	0.0447	-0.0876 (inactive)	0.616 (inactive)	1.09 (inactive)	0.517	0.666 (inactive)	-0.0163	0.36	0.201	0.0093
COc1ccc([Si](C)(C)[C@@H]2[C@@H](CC(=O)N3Cc4ccccc4C[C@H]3CO)O[C@]3(C(=O)N(Cc4cccc(N5CCCCC5=O)c4)c4ccccc43)[C@H]2C)cc1	-0.429	0.569	0.0207	0.494	0.523	0.69	0.899	-2.18 (inactive)	0.272	-0.0994	1.55	0.318 (inactive)	1.41 (inactive)	2.4 (inactive)	1.79	0.73 (inactive)	-0.0878	1.41	1.07	-0.0356
COCCOC(=O)N1C(=O)[C@@]2(c3cc(C#CCNC(N)=O)ccc31)[C@H](C(=O)N1CCCCCCC1)[C@H]1C(=O)O[C@H](c3ccccc3)[C@H](c3ccccc3)N1[C@@H]2c1ccc(OCCO)cc1	1.03	0.303	-0.0024	0.578	0.754	0.446	0.0222	-0.557 (inactive)	0.7	0.443	0.543	0.872 (inactive)	0.642 (inactive)	3.24 (inactive)	0.808	-0.299 (inactive)	0.239	0.616	1.07	0.0126
CCCNC(=O)[C@@]1(Sc2ccc(C)cc2)CC(=O)N(Cc2ccccc2)[C@@H]1c1ccc(CO)cc1I	1.33	-0.0477	-0.0917	-0.008	0.367	0.848	1.23	-1.9 (inactive)	0.692	-0.0346	0.933	-1.09 (inactive)	-1.46 (inactive)	0.605 (inactive)	0.869	0.605 (inactive)	-0.0866	0.54	0.282	-0.11
